Inconclusive results are not listed. Activity calls are given as the source filed them. Rule for the calls, unless noted: active = hit-call score of the fitted dose curve at least 0.9, where 1 is the maximum; inactive = score below 0.9.

Read-out in test [1]: Interferon-inducible T-cell alpha chemoattractant (ITAC), CXCL11 (gene 6373)
The experiment in a line: BSK_BE3C_ITAC: BioMAP Diversity Plus: BE3C Assay for Interferon-inducible T-cell alpha chemoattractant (ITAC) Biomarker Activity (AID 2284279). The settings on record: primary human bronchial epithelial cells. The gist of the method: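 BE3C cells (human primary bronchial epithelium), 24 h compound exposure, I-TAC by ELISA, DMSO = negative control/baseline, positive fitting direction.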

Read-out in test [2]: Interleukin-8 (IL8), CXCL8 (gene 3576)
Nature of the test: BSK_BE3C_IL8: BioMAP Diversity Plus: BE3C Assay for Interleukin-8 (IL8) Biomarker Activity (AID 2284280). To be noted: primary human bronchial epithelial cells. The gist of the method:
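Primary human bronchial epithelial cells (BE3C system) were exposed to test chemical for 24 h, and IL-8 levels were then measured by ELISA. Activity was fitted in the positive (gain-of-signal) direction against a DMSO negative-control baseline.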

Read-out in test [3]: Epidermal growth factor receptor (EGFR), EGFR (gene 1956)
The experiment in a line: BSK_BE3C_EGFR: BioMAP Diversity Plus: BE3C Assay for Epidermal growth factor receptor (EGFR) Biomarker Activity (AID 2284281). The settings on record: primary human bronchial epithelial cells. The gist of the method:
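Human primary bronchial epithelial cells were exposed to compound for 24 h, and cell-surface EGFR was then quantified by ELISA. Activity was fitted in the positive direction against the DMSO vehicle baseline.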

Read-out in another test: KRT18 (gene 3875)
Nature of the test: BSK_BE3C_Keratin818: BioMAP Diversity Plus: BE3C Assay for Keratin 818 Biomarker Activity (AID 2284282). The settings on record: primary human bronchial epithelial cells. The gist of the method: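 In this multiplexed primary-cell system, bronchial epithelial cells were dosed and harvested at 24 h. Keratin 8/18 was determined by ELISA and analysed for increases over DMSO controls.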

Read-out in test [4]: Matrix Metallopeptidase 9 (MMP9), MMP9 (gene 4318)
The experiment in a line: BSK_BE3C_MMP9: BioMAP Diversity Plus: BE3C Assay for Matrix Metallopeptidase 9 (MMP9) Biomarker Activity (AID 2284283). The settings on record: primary human bronchial epithelial cells. Summed up:
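Human primary bronchial epithelial cells in the BE3C system were dosed with compound for 24 h. MMP-9 was measured by ELISA, and the positive-direction response was fitted relative to DMSO as baseline. Parallel SRB staining gauged cytotoxicity.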

Read-out in test [5]: Plasminogen activator inhibitor-1 (PAI1), SERPINE1 (gene 5054)
Nature of the test: BSK_CASM3C_PAI1: BioMAP Diversity Plus: CASM3C Assay for Plasminogen activator inhibitor-1 (PAI1) Biomarker Activity (AID 2284284).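 Note: PAI-1 protein level measured by ELISA 24 h after dosing.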 The settings on record: primary human coronary artery smooth muscle cells.

Read-out in test [6]: Monocyte Chemoattractant Protein-1 (MCP1), CCL2 (gene 6347)
The experiment in a line: BSK_hDFCGF_MCP1: BioMAP Diversity Plus: hDFCGF Assay for Monocyte Chemoattractant Protein-1 (MCP1) Biomarker Activity (AID 2284285). To be noted: primary human foreskin fibroblasts. Summed up: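 MCP-1 ELISA readout was taken 24 hours after dosing primary human dermal fibroblasts in the hDFCGF system, with DMSO as baseline. Parallel sulforhodamine B staining of total protein tracked overt cytotoxicity.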

Read-out in test [7]: Intercellular Adhesion Molecule 1 (ICAM1), ICAM1 (gene 3383)
Nature of the test: BSK_hDFCGF_ICAM1: BioMAP Diversity Plus: hDFCGF Assay for Intercellular Adhesion Molecule 1 (ICAM1) Biomarker Activity (AID 2284287). To be noted: primary human foreskin fibroblasts. Summed up: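 ICAM-1 ELISA readout 24 h after dosing, DMSO as baseline, in human dermal foreskin fibroblast cultures. Cytotoxicity checked in parallel wells by SRB staining (0.1% SRB, 10% TCA fixation, 560 nm).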

Read-out in test [8]: TIMP metallopeptidase inhibitor 2 (TIMP2), TIMP2 (gene 7077)
The experiment in a line: BSK_hDFCGF_TIMP2: BioMAP Diversity Plus: hDFCGF Assay for TIMP metallopeptidase inhibitor 2 (TIMP2) Biomarker Activity (AID 2284289). To be noted: primary human foreskin fibroblasts. The gist of the method: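 Primary human foreskin fibroblasts in the hDFCGF system, dosed for 24 h; TIMP-2 level measured by ELISA, fitted in the positive direction against DMSO; cytotoxicity checked in parallel by sulforhodamine B total protein staining.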

Read-out in test [9]: Thrombomodulin, THBD (gene 7056)
Nature of the test: BSK_LPS_Thrombomodulin: BioMAP Diversity Plus: LPS Assay for Thrombomodulin Biomarker Activity (AID 2284296). To be noted: primary human HUVEC with PBMC. Summed up:
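Thrombomodulin on the surface of LPS-activated endothelial/PBMC co-cultures was quantified by ELISA at 24 hours post-dosing, with DMSO as baseline. Parallel SRB total-protein staining flagged overt cytotoxicity.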

Read-out in the next test: CD69, CD69 (gene 969)
Nature of the test: BSK_LPS_CD69: BioMAP Diversity Plus: LPS Assay for CD69 Biomarker Activity (AID 2284303). To be noted: primary human HUVEC with PBMC. The gist of the method:
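CD69 surface levels were read by ELISA after 24 h chemical treatment of an LPS-stimulated HUVEC plus PBMC co-culture; positive-direction fit against DMSO vehicle.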

Test [10] deals with guinea pig Leukotriene D4 Receptor (LTD4), CYSLTR1 (gene 100135514) (UniProt Q2NNR5). Nature of the test: NVS_GPCR_gLTD4: NovaScreen (NVS) G Protein-Coupled Receptor Assay for guinea pig Leukotriene D4 Receptor (LTD4) (AID 2283248; active = hit-call score of the fitted dose curve at least 0.9, where 1 is the maximum). The gist of the method:
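Guinea pig lung membrane preparation; bound radioligand measured by filter scintillation after 1 h, loss of signal versus DMSO marking displacement. Compounds tested at 25 uM in duplicate, hits retested to max 50 uM.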

For test [11], the target named is human Purinergic Receptor P2Y, P2RY1 (gene 5028) (UniProt P47900). Nature of the test: NVS_GPCR_hPY2: NovaScreen (NVS) G Protein-Coupled Receptor Assay for human Purinergic Receptor P2Y (AID 2283281; active = hit-call score of the fitted dose curve at least 0.9, where 1 is the maximum). Summed up: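 Filtration scintillation readout of radioligand displacement on U937 extract, measured 1 h post-dosing. Single 25 uM duplicate screen, then singleton concentration series to 50 uM for chemicals passing threshold; DMSO as baseline.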
Chain of human Purinergic Receptor P2Y, P2RY1 (gene 5028) (P47900 whole entry, looked up): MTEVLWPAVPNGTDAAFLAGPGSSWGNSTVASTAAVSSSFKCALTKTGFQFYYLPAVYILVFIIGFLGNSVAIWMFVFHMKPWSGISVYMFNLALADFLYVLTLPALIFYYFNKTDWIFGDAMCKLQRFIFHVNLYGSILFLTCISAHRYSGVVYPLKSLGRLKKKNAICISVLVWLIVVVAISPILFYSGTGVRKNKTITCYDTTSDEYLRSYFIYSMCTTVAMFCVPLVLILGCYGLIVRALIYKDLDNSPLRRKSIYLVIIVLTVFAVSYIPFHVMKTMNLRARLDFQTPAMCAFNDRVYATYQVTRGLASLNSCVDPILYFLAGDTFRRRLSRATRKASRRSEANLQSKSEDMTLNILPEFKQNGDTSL

Test [12] addresses Serine/threonine-protein phosphatase PP1-alpha catalytic subunit (Homo sapiens) (UniProt P62136). Nature of the test: NVS_ENZ_hPPP1CA: NovaScreen (NVS) Enzymatic Assay for human Protein Phosphatase 1 Aatalytic subunit Alpha (PPP1CA) (AID 2283200; active = hit-call score of the fitted dose curve at least 0.9, where 1 is the maximum). Summed up:
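Chemicals were first screened in duplicate at 25 uM, and those passing threshold (e.g. 30% inhibition) were run as concentration series to 50 uM. Cell-free recombinant protein, 1.33 h read, fluorescent substrate/product mobility-shift detection, normalised to DMSO.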

The target of test [13] is human Protein Tyrosine Phosphatase Non-receptor Type 4 (PTPN4), PTPN4 (gene 5775) (UniProt P29074). Nature of the test: NVS_ENZ_hPTPN4: NovaScreen (NVS) Enzymatic Assay for human Protein Tyrosine Phosphatase Non-receptor Type 4 (PTPN4) (AID 2283208; active = hit-call score of the fitted dose curve at least 0.9, where 1 is the maximum). Summed up: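 Screened in duplicate at 25 uM, with hits then titrated to a top concentration of 50 uM. Recombinant Sf9-derived PTPN4 turnover was read by fluorescence with electrophoretic separation, 1.33 h after compound addition. DMSO served as baseline.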
Chain of human Protein Tyrosine Phosphatase Non-receptor Type 4 (PTPN4), PTPN4 (gene 5775) (P29074 whole entry, looked up): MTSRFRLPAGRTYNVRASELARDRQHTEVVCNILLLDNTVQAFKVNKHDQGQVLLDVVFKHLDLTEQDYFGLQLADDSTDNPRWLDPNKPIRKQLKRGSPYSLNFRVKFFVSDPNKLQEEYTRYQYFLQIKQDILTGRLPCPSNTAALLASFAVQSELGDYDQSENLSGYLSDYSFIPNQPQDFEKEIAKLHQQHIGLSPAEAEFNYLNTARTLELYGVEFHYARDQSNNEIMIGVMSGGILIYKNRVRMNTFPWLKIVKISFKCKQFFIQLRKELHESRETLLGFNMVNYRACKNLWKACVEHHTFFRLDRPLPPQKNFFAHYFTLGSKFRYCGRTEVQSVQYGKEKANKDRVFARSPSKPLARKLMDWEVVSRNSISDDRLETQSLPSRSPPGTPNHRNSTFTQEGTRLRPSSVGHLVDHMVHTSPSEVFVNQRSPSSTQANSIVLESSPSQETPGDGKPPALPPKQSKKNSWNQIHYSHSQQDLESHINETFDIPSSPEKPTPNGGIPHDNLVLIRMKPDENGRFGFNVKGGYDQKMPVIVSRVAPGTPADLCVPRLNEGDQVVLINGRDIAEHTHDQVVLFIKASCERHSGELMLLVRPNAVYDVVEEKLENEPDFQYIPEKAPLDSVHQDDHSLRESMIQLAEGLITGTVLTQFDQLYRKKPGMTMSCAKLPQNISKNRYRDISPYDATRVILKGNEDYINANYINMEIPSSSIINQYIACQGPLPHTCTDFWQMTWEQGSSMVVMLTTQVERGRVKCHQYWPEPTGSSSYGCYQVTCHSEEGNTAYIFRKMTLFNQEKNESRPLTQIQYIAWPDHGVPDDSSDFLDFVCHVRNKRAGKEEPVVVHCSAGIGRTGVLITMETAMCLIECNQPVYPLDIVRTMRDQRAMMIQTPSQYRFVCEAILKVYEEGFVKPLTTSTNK

A short description of test [14]: Tanguay_ZF_120hpf_PIG_legacy: (Legacy) Oregon State University Tanguay Lab 120 Hour Post-fertilization zebrafish Assay for Pigmentation Malformation (AID 2283650; active = hit-call score of the fitted dose curve at least 0.9, where 1 is the maximum). The gist of the method:
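Pigment malformation recorded as a binary call at 120 hpf in zebrafish (Tropical 5D) exposed singly from 6 hpf after pronase dechorionation. Static, sealed, 28C exposure, 0.64% DMSO; mortality excludes scoring; positive-direction fit against DMSO.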

A short description of test [15]: CCTE_Padilla_ZF_144hpf_TERATOSCORE: (Legacy) CCTE's 144 Hour Post-fertilization zebrafish Assay Teratoscore, Padilla Lab (AID 2283679).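 Note: zebrafish embryos with chorions exposed by immersion from 6-8 hpf to 5 dpf with daily renewal; teratogenicity score from eye scoring of death hatching and malformations at 144 hpf; higher score means more developmental defects relative to DMSO baseline.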 Summed up: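 Larvae scored by eye at 144 hpf for death, hatching and malformations after a day in clean Hanks'. Before that, daily-renewed exposure at 80 uM (0.4% DMSO, 26C) from roughly 6-8 hpf through 5 dpf, 4 embryos per chemical.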

The target in test [16] is Cytochrome P450 2C18 (Homo sapiens) (UniProt P33260). The experiment in a line: NVS_ADME_hCYP2C18: NovaScreen (NVS) CYP450-related Enzyme Activity (ADME) Assay for human CYP2C18 (AID 2283103). The gist of the method:
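Enzyme activity measured by fluorescence 0.5 h after compound addition, using recombinant CYP2C18 and a specific substrate. Actives from duplicate 10 uM screening were retested in concentration series (top 20 uM); acetonitrile served as negative baseline.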

The subject of test [17] is zebrafish Androgen Receptor (AR), gene 100005148. The experiment in a line: ATG_zfAR_XSP1: Attagene TRANS-FACTORIAL Multi-Species (XSP1) HepG2 Assay for zebrafish Androgen Receptor (AR) (AID 2283771; active = hit-call score of the fitted dose curve at least 0.9, where 1 is the maximum). The gist of the method: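 Gain-of-signal versus DMSO was measured as reporter transcripts quantified by RT-PCR, fluorescent labelling and capillary electrophoresis after 24 h chemical exposure. The cells were HepG2 expressing a chimeric zebrafish AR-GAL4, co-stimulated with 3 nM 6-alpha-fluorotestosterone.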

Test [18] relates to zebrafish Estrogen Receptor (ESR2B), gene 317733. Nature of the test: ATG_zfER2b_XSP1: Attagene TRANS-FACTORIAL Multi-Species (XSP1) HepG2 Assay for zebrafish Estrogen Receptor (ESR2B) (AID 2283773; active = hit-call score of the fitted dose curve at least 0.9, where 1 is the maximum). The gist of the method: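 Medium contained 3 nM 6-alpha-fluorotestosterone. Reporter mRNA induction by exogenous zebrafish ER2b-Gal4 chimera was read 24 h post-dose in transiently transfected HepG2 cells, using RT-PCR, fluorescent labelling, HpaI digestion and capillary electrophoresis.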

Chain of guinea pig Leukotriene D4 Receptor (LTD4), CYSLTR1 (gene 100135514) (Q2NNR5 whole entry, looked up): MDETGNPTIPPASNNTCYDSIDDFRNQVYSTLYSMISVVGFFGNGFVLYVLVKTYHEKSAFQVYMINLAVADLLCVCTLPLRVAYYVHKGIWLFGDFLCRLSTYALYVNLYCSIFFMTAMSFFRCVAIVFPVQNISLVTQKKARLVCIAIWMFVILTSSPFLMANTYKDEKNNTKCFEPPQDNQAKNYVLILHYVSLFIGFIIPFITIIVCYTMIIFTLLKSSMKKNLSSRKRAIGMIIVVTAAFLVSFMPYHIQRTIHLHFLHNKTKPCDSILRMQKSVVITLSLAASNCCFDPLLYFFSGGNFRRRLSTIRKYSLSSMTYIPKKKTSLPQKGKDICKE
Chain of Serine/threonine-protein phosphatase PP1-alpha catalytic subunit (Homo sapiens) (P62136 whole entry, looked up): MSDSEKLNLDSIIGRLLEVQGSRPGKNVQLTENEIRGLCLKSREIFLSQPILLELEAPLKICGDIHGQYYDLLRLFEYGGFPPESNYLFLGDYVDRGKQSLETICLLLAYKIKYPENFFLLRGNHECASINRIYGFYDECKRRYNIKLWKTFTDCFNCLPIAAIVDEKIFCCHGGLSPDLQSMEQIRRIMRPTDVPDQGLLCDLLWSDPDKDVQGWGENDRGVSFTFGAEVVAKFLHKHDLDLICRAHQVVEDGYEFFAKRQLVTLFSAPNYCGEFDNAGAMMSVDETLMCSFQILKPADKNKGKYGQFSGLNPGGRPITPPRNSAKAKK
Chain of Cytochrome P450 2C18 (Homo sapiens) (P33260 whole entry, looked up): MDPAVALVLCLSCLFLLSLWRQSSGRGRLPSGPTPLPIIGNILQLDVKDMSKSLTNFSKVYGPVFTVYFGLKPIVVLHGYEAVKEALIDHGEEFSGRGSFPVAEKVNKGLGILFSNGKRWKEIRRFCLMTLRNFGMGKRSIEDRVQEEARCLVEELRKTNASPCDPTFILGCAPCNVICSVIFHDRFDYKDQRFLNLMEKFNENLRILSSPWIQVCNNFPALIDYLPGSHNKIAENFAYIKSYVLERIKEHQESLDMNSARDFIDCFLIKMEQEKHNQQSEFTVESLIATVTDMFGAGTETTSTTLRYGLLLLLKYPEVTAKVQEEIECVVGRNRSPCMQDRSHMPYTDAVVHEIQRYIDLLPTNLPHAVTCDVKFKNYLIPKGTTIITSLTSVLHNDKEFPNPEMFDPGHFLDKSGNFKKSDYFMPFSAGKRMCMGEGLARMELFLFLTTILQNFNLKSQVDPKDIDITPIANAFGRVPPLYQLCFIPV

On to `COc1ccc(CO)cc1`, for which the outcome (in test [1]; in test [2]; in [3]; with KRT18 (gene 3875); in [4]; in test [5]) was inactive. Besides, the outcome in test [6] was “inactive”; in [7] it was “inactive”; in [8], “inactive”; in [9], “inactive”; in the test with CD69, CD69 (gene 969), “inactive”.

With `S=c1[nH]c2ccccc2[nH]1`, the outcome in [10] was inactive.

As for `CCOC(=O)NC(=S)Nc1ccccc1NC(=S)NC(=O)OCC`, the compound was classed as inactive in [11].

As a reminder, the AC50 is the midpoint of the concentration-response curve, whichever way the signal moves. For the compound `O=C(CCl)c1ccccc1`, the result in test [12], in [13] and in test [14] was inactive. For the same compound, the half-maximal activity concentration (AC50) in test [15] is 4.85 µM (active).

Take `CC(C)[C@@H](C(=O)O[C@@H](C#N)c1cccc(Oc2ccccc2)c1)c1ccc(Cl)cc1`: the result in [16] was inactive.

Take `CC(=O)c1cc2c(cc1C)C(C)(C)C(C)CC2(C)C` (stereo not given): the half-maximal activity concentration (AC50) in test [17] is 64.4 µM (active); in test [18], 25.5 µM (active).

The record behind these values is PubChem BioAssay (EPA / NIEHS).
